Four molecules from PubChem BioAssay (EPA / NIEHS) can be followed below.

Each structure is given as a SMILES string. Results filed as inconclusive are left out. Calls of active or inactive are those of the source. How the source made its calls, unless noted: active means hit-call score of the fitted dose curve at least 0.9, where 1 is the maximum; inactive means score below 0.9.

A word on the AC50: it is the midpoint of the concentration-response curve, whichever way the signal moves.

Test [1] in a line: ATG_Hpa5_TRANS: Attagene TRANS-FACTORIAL HepG2 Assay for human GAL4-Hpa5 Hepatocyte Transcription Factor Basal Promoter (AID 2282975; active means hit-call score of the fitted dose curve at least 0.9, where 1 is the maximum;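 further: hits are increases in reporter mRNA over DMSO baseline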). As to conditions: HepG2 Attagene GAL4-Hpa5 transcription reporter. An outline of the steps: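 Gain-of-signal versus DMSO is fitted for reporter mRNA quantified by RT-PCR and capillary electrophoresis after 24 h exposure. This endpoint is an internal background marker in transiently transfected HepG2 cells carrying GAL4-UAS reporter units.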

Test [2] is described as follows: ATG_GAL4_TRANS: Attagene TRANS-FACTORIAL HepG2 Assay for GAL4 (Internal Marker) (AID 2282976; active means hit-call score of the fitted dose curve at least 0.9, where 1 is the maximum). To be noted: HepG2 Attagene TRANS GAL4 internal marker reporter. An outline of the steps: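 Fluorescence from capillary electrophoresis of labelled RT-PCR products quantifies reporter mRNA induction after 24 h dosing of HepG2 cells carrying transfected GAL4-UAS reporter transcription units. Vehicle DMSO serves as baseline.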

The target of test [3] is Hepatocyte nuclear factor 4-alpha (Homo sapiens) (UniProt P41235). Briefly: ATG_HNF4a_TRANS: Attagene TRANS-FACTORIAL HepG2 Assay for human Hepatocyte Nuclear Factor 4 alpha (HNF4a) (AID 2282982; active means hit-call score of the fitted dose curve at least 0.9, where 1 is the maximum). As to conditions: HepG2 HNF4a transactivation reporter, mRNA readout. An outline of the steps: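 Transient MRTU transfection of HepG2, 24 h dosing. Readout: reporter mRNA via RT-PCR + capillary electrophoresis, fluorescence; activity fit upward relative to DMSO control.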
Sequence of Hepatocyte nuclear factor 4-alpha (Homo sapiens) (P41235 whole entry, looked up): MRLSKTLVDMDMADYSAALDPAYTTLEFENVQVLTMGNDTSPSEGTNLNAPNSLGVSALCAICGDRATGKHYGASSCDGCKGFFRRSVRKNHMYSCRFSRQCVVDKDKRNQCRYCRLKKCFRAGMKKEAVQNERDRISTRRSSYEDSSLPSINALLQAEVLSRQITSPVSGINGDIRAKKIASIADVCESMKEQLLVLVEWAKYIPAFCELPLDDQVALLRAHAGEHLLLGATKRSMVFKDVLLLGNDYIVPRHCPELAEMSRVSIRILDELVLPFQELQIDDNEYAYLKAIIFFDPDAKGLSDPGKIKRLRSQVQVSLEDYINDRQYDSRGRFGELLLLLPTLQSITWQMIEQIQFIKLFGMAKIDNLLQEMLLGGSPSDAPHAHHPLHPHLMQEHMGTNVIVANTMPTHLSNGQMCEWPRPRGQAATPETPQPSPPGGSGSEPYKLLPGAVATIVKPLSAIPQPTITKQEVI

Test [4] can be described thus: ATG_M_32_TRANS: Attagene TRANS-FACTORIAL HepG2 Assay for M32 Transcription Factor (Internal Marker) (AID 2282984; active means hit-call score of the fitted dose curve at least 0.9, where 1 is the maximum;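 further: transcript level of a background control reporter unit measured by RT-PCR and capillary electrophoresis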). To be noted: HepG2 Attagene TRANS M32 internal marker reporter. A digest of the protocol:
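Read-out: fluorescent reporter cDNA fragments resolved by capillary electrophoresis after RT-PCR of total RNA. Transfected HepG2 cells were exposed to chemical for 24 h. Activity scored in the positive direction relative to DMSO.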

In test [5] the target is Nuclear receptor subfamily 4 group A member 2 (Homo sapiens) (UniProt P43354). The test is described as follows: ATG_NURR1_TRANS: Attagene TRANS-FACTORIAL HepG2 Assay for human Nuclear Receptor Related Protein 1 (NURR1) (AID 2282985; active means hit-call score of the fitted dose curve at least 0.9, where 1 is the maximum). To be noted: HepG2 Attagene TRANS reporter, mRNA readout. An outline of the steps:
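Read-out: reporter mRNA induction by RT-PCR plus capillary electrophoresis with fluorescence detection, after 24 h dosing of transfected HepG2 cells. Exogenous NR-Gal4 chimera activity drives GAL4-UAS reporter; activity fitted upward versus DMSO.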

In test [6] the target is Transcriptional activator Myb (Homo sapiens) (UniProt P10242). Briefly: ATG_Myb_CIS: Attagene CIS-FACTORIAL HepG2 Assay for human Myeloblastosis (Myb) Proto-Oncogene Transcription Factor (AID 2282986). As to conditions: HepG2 Attagene CIS-FACTORIAL Myb reporter transcription; actives raise or lower the signal. A digest of the protocol:
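Steps: transfect HepG2 with cis-regulated reporter units; dose with chemical for 24 h; isolate RNA, reverse-transcribe, PCR-amplify and FAM-label reporter sequences; digest with HpaI; resolve by capillary electrophoresis. Activity fitted in both directions relative to DMSO.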

Test [7] addresses Nuclear respiratory factor 1 (Homo sapiens) (UniProt Q16656). Briefly: ATG_NRF1_CIS: Attagene CIS-FACTORIAL HepG2 Assay for human Nuclear Respiratory Factor 1 (NRF1) Orphan Gene (AID 2282987). To be noted: HepG2 NRF1 cis-element reporter, Attagene multiplex; actives raise or lower the signal. A digest of the protocol: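 Fluorescence intensity of labelled reporter cDNA fragments, resolved by capillary electrophoresis, served as readout for NRF1 cis-element activity. Transiently transfected HepG2 cells were dosed for 24 hours; activity in either direction was fitted against DMSO negative control.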

Test [8] is described as follows: ATG_NFI_CIS: Attagene CIS-FACTORIAL HepG2 Assay for human Nuclear Factor I (NFI) (AID 2282989). As to conditions: HepG2 cis-regulatory reporter, NFI response element transcription; actives raise or lower the signal. An outline of the steps:
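Reporter transcripts were measured by RT-PCR with fluorescent primer extension and capillary electrophoresis 24 h post-treatment. HepG2 cells carried transiently transfected cis-regulated reporter constructs reporting endogenous factor activity; gain or loss fitted against DMSO baseline.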

Test [9] addresses Myc proto-oncogene protein (Homo sapiens) (UniProt P01106). Briefly: ATG_Myc_CIS: Attagene CIS-FACTORIAL HepG2 Assay for human Myelocytomatosis (Myc) Proto-Oncogene Transcription Factor (AID 2282990). As to conditions: HepG2, Attagene cis-reporter transcription factor activity; actives raise or lower the signal. A digest of the protocol: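 Transiently transfected HepG2 cells bearing cis-promoter reporter units for endogenous transcription factors; 24 h exposure. Reporter mRNA measured by RT-PCR, 6-FAM primer extension, HpaI cut and capillary electrophoresis; bidirectional fit relative to DMSO.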

Test [10] in a line: ATG_NF_kB_CIS: Attagene CIS-FACTORIAL HepG2 Assay for human Nuclear Factor Kappa B (NF-kB) (AID 2282991). As to conditions: HepG2 Attagene cis-factorial NF-kB reporter mRNA; actives raise or lower the signal. An outline of the steps: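 Endogenous transcription factor activity in HepG2 was captured via cis-regulated reporter constructs; after 24 h dosing, reporter mRNA was reverse-transcribed, amplified, fluorescently labelled and sized by capillary electrophoresis, with activity fitted bidirectionally relative to DMSO.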

A short description of test [11]: ATG_NRF2_ARE_CIS: Attagene CIS-FACTORIAL HepG2 Assay for human Nuclear Factor Erythroid 2 Related Factor 2 (NFR2) response to Antioxidant Response Elements (ARE) (AID 2282992). To be noted: HepG2 Attagene ARE/NRF2 reporter, transcription factor activity; actives raise or lower the signal. An outline of the steps: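 Fluorescence intensity of reporter-specific cDNA fragments, separated by capillary electrophoresis, reflects mRNA induction in transfected HepG2 cells at 24 h. Activity is fitted bidirectionally, DMSO serving as baseline.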

Test [12] is described as follows: ATG_Oct_MLP_CIS: Attagene CIS-FACTORIAL HepG2 Assay for human Octamer-Binding Transcription Factor (Oct) (AID 2282993). To be noted: HepG2 Attagene cis-factorial Oct reporter, mRNA; actives raise or lower the signal. An outline of the steps:
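Readout is reporter transcript level from RT-PCR with fluorescent primer extension and capillary electrophoresis, fitted in both directions against DMSO. Transfected HepG2 reporter units report endogenous factor activity after 24 h dosing.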

Test [13] concerns the target Cellular tumor antigen p53 (Homo sapiens) (UniProt P04637). Briefly: ATG_p53_CIS: Attagene CIS-FACTORIAL HepG2 Assay for human p53 Transcription Factor (AID 2282994). To be noted: HepG2 p53 cis-element reporter, Attagene mRNA; actives raise or lower the signal. An outline of the steps:
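Transiently transfected HepG2 (multiple cis reporter transcription units); exposure 24 h; reporter RNA via RT-PCR, 6-FAM extension, 2 h HpaI digest at 37 C, CE detection; DMSO baseline.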

Test [14] can be described thus: BSK_3C_TissueFactor: BioMAP Diversity Plus: 3C Assay for Tissue Factor Biomarker Activity (AID 2282997). To be noted: BioMAP 3C HUVEC, tissue factor biomarker readout; actives raise or lower the signal. A digest of the protocol: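 Cells used were primary human umbilical vein endothelial cells. They were dosed with chemical, and after 24 h Tissue Factor was quantified by ELISA. Curves were fitted bidirectionally with DMSO as baseline.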

A short description of test [15]: BSK_3C_uPAR: BioMAP Diversity Plus: 3C Assay for Urokinase-type plasminogen activator receptor (uPAR) Biomarker Activity (AID 2282998). To be noted: BioMAP 3C HUVEC, uPAR biomarker ELISA; actives raise or lower the signal. An outline of the steps:
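Cell-surface uPAR on HUVEC (3C system) read by ELISA at 24 h post-treatment, with DMSO as baseline and fitting in both directions. Parallel cultures stained with SRB to flag overt cytotoxicity.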

The nature of test [16]: BSK_3C_VCAM1: BioMAP Diversity Plus: 3C Assay for Vascular cell adhesion molecule 1 (VCAM1) Biomarker Activity (AID 2282999). To be noted: BioMAP 3C HUVEC, VCAM1 ELISA, cytokine-stimulated; actives raise or lower the signal. A digest of the protocol:
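HUVEC primary cells, 24 h compound exposure; VCAM-1 by ELISA; gain/loss of signal fitted bidirectionally vs DMSO baseline.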
On the technique in general: An ELISA detects its analyte on a solid surface through an enzyme-linked reagent.

The target in test [17] is Glucocorticoid receptor (Homo sapiens) (UniProt P04150). The test is described as follows: ATG_GR_TRANS: Attagene TRANS-FACTORIAL HepG2 Assay for human Glucocorticoid Receptor (GR) (AID 2282978; active means hit-call score of the fitted dose curve at least 0.9, where 1 is the maximum;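 further: activators score as hits since higher reporter transcript over DMSO is fitted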). To be noted: HepG2 Attagene TRANS GR reporter, mRNA transcription. An outline of the steps:
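In this trans-factorial format, exogenous NR-GAL4 chimeric proteins in transfected HepG2 cells regulate GAL4-UAS reporter transcription. After 24 h treatment, reporter mRNA induction relative to DMSO is read by RT-PCR and capillary electrophoresis.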

Test [18] concerns the target Oxysterols receptor LXR-beta (Homo sapiens) (UniProt P55055). The test is described as follows: ATG_LXRb_TRANS: Attagene TRANS-FACTORIAL HepG2 Assay for human Liver X Receptor beta (LXRb) (AID 2282981; active means hit-call score of the fitted dose curve at least 0.9, where 1 is the maximum). As to conditions: HepG2 Attagene TRANS GAL4-LXRb reporter, mRNA. A digest of the protocol:
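Readout: fluorescent reporter mRNA fragments resolved by capillary electrophoresis after RT-PCR. System: transiently transfected human HepG2, exogenous LXRb-Gal4 chimera driving GAL4-UAS reporter, 24 h dosing. Activity fitted upward against DMSO baseline.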

In test [19] the target is Oxysterols receptor LXR-alpha (Homo sapiens) (UniProt Q13133). The test is described as follows: ATG_LXRa_TRANS: Attagene TRANS-FACTORIAL HepG2 Assay for human Liver X Receptor alpha (LXRa) (AID 2282980; active means hit-call score of the fitted dose curve at least 0.9, where 1 is the maximum). As to conditions: HepG2 Attagene TRANS reporter, LXRa transactivation. An outline of the steps: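 Transient HepG2 transfectants, 24 h dosing, RT-PCR/CE mRNA reporter quantitation; gain-of-signal vs DMSO.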
Sequence of Oxysterols receptor LXR-alpha (Homo sapiens) (Q13133 whole entry, looked up): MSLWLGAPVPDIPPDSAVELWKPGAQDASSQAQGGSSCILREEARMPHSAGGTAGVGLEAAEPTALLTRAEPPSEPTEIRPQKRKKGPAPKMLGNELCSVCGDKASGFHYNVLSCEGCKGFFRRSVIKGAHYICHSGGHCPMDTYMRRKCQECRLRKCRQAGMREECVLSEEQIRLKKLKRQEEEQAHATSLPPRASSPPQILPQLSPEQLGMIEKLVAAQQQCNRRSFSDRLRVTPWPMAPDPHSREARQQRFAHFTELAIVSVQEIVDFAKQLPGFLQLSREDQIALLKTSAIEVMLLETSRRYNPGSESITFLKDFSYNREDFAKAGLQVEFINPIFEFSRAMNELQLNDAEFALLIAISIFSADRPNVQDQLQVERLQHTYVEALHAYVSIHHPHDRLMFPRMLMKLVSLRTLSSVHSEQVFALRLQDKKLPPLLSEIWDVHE

Sequence of Transcriptional activator Myb (Homo sapiens) (P10242 whole entry, looked up): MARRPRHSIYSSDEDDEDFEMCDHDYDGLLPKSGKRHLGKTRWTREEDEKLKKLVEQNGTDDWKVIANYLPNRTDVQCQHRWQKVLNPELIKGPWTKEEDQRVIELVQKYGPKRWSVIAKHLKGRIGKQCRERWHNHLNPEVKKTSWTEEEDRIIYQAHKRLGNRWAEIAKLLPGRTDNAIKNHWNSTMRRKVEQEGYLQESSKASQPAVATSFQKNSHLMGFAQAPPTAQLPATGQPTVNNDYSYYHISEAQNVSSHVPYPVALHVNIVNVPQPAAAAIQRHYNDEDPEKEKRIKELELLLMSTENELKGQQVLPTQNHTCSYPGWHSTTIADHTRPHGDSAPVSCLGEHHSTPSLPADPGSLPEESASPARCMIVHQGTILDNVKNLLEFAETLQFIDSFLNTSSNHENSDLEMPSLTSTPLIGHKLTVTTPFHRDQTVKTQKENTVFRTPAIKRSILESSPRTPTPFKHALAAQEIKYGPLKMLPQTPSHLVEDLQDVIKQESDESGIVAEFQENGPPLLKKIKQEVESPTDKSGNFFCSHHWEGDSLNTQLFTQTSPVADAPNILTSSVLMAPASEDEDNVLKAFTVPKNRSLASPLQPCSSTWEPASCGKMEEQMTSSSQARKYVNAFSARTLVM
Sequence of Cellular tumor antigen p53 (Homo sapiens) (P04637 whole entry, looked up): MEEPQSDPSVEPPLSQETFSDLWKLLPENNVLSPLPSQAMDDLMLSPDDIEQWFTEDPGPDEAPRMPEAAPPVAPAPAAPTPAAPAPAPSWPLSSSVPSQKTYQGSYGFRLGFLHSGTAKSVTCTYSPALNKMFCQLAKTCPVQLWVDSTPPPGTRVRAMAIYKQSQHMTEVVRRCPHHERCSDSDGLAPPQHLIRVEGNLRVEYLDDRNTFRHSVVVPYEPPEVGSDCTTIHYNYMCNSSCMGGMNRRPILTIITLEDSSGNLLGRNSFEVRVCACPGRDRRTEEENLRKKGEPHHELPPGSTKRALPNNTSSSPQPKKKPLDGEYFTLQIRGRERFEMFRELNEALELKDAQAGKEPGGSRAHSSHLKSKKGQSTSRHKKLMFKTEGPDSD
Sequence of Glucocorticoid receptor (Homo sapiens) (P04150 whole entry, looked up, the tested form may be a part): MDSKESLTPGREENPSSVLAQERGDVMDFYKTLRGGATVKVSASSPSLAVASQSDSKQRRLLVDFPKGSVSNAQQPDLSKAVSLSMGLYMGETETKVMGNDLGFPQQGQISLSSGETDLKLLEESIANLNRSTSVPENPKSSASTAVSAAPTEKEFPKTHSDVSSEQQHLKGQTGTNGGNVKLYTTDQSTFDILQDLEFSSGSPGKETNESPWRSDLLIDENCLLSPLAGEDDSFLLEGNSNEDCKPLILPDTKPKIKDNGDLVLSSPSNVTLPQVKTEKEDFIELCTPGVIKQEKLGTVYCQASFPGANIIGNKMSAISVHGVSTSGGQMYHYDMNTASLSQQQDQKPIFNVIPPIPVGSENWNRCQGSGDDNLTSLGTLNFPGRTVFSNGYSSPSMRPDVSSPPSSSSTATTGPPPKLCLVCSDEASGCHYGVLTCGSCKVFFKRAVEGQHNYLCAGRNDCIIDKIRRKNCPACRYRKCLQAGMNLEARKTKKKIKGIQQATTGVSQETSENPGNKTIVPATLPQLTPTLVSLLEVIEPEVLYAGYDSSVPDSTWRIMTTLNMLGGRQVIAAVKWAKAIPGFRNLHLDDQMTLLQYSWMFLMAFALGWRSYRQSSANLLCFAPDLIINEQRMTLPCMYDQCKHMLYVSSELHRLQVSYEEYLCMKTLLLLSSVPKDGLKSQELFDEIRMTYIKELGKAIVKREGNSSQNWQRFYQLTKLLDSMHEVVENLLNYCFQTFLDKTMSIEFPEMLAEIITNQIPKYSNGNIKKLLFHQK
Sequence of Myc proto-oncogene protein (Homo sapiens) (P01106 whole entry, looked up): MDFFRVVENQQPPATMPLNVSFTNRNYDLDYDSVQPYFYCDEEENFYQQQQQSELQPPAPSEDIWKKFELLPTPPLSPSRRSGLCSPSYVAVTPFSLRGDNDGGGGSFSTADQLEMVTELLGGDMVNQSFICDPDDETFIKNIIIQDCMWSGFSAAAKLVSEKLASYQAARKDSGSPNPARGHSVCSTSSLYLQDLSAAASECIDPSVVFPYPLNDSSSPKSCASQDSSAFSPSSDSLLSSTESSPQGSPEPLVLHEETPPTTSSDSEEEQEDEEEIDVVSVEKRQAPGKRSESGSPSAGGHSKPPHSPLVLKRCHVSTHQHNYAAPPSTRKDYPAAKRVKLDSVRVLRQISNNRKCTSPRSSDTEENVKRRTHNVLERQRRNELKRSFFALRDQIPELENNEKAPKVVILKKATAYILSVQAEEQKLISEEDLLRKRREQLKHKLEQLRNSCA
Sequence of Nuclear receptor subfamily 4 group A member 2 (Homo sapiens) (P43354 whole entry, looked up, the tested form may be a part): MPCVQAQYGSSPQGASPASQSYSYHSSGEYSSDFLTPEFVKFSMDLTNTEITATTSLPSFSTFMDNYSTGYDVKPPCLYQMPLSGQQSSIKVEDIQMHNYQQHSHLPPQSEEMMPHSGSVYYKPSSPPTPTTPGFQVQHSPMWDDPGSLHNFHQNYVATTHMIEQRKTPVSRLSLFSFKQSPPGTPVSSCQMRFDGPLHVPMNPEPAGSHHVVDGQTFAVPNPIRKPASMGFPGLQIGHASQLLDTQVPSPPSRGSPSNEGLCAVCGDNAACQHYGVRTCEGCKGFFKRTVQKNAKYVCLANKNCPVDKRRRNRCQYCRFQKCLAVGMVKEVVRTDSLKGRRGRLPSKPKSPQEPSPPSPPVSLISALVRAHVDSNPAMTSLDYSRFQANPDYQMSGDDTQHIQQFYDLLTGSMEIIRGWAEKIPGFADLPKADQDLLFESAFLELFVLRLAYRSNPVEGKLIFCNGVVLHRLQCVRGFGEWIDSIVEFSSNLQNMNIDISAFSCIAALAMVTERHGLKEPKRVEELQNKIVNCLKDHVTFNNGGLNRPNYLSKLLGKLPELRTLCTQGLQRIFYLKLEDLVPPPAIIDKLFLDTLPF
Sequence of Nuclear respiratory factor 1 (Homo sapiens) (Q16656 whole entry, looked up, the tested form may be a part): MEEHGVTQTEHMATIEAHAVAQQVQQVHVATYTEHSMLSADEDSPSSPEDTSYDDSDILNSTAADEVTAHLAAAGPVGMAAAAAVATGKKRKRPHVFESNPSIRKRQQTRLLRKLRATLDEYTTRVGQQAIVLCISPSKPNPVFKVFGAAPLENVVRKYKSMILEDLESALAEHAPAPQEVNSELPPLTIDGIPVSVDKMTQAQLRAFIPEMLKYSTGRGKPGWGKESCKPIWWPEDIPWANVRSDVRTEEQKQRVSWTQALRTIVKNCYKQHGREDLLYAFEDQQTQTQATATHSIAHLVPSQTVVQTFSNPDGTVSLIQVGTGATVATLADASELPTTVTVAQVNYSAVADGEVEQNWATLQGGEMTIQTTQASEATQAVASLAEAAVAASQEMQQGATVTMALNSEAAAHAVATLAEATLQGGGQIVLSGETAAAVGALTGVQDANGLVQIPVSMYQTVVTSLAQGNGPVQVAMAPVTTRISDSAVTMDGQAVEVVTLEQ
Sequence of Oxysterols receptor LXR-beta (Homo sapiens) (P55055 whole entry, looked up, the tested form may be a part): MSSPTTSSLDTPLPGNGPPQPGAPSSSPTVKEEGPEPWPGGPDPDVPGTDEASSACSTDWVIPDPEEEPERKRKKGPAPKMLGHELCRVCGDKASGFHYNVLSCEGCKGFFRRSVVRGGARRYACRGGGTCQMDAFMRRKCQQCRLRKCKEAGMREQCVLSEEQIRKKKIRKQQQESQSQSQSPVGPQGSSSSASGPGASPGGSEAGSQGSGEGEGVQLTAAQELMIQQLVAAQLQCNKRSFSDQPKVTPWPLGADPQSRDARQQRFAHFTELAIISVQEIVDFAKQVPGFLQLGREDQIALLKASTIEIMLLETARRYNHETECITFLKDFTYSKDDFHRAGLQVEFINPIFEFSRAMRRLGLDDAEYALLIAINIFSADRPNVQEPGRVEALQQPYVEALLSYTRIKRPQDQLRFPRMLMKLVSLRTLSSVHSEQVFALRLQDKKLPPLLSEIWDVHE

On to `Cc1c(COC(=O)[C@@H]2[C@H](/C=C(\Cl)C(F)(F)F)C2(C)C)cccc1-c1ccccc1`, for which the result in [1], in test [2], in [3], in test [4], in test [5] and in [6] was inactive. Further, the outcome in test [7], in test [8], in test [9], in test [10], in test [11] and in test [12] was inactive. Besides, the call in test [13], in [14], in test [15] and in test [16] was inactive.
Consider `CC(C)N1C(=O)N(c2ccccc2)CSC1=NC(C)(C)C`, for which the call in [1], in test [17], in [6], in [7], in test [8] and in [9] was inactive. Besides, the call in [10], in test [11], in test [12] and in test [13] was inactive. In addition, the AC50 in [14] is 22.9 µM (active); in test [15], 30.4 µM (active); in test [16], 32 µM (active).
In the case of `CCCCC(C#N)(Cn1cncn1)c1ccc(Cl)cc1` (stereo unspecified), the result in [1], in test [17], in test [18], in [3], in test [5] and in [6] was inactive. Further, the molecule was classed as inactive in test [7], in test [8], in [9], in test [11], in test [12] and in [13]. Moreover, the result in test [14], in test [15] and in [16] was inactive.
In the case of `CCCC(=NOCC)C1=C(O)CC(CC(C)SCC)CC1=O` (stereo unspecified), the result in test [1], in test [17], in test [19], in test [18], in [3] and in test [5] was inactive. In addition, the outcome in test [6], in test [7], in [8], in [9], in test [10] and in [11] was inactive. Further, the call in [12], in test [13], in test [14], in test [15] and in test [16] was inactive.
